Consider 29 sequences from PubChem BioAssay AID1508600 (Functional Genomics Laboratory (NCATS/FGL), 2020).

The whole screen tested about 53,000 sequences, of which about 3,700 (7%) were called active. Many of the other results were omitted from the sample, so actives are more common in it than they were. Unmarked numbers belong to inactive results.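 How the source made its calls: active means gene knockdowns whose robust z-score for IL-1 alpha signal is at least 2 or at most -2, so actives lie on both sides; inactive means the rest.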

The nature of the assay: Components of the Cytosolic LPS Sensing Pathway: Gene Identification via Genome-wide siRNA Screen.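 Further: robust z of the log signal after scaling to non-targeting control siRNA wells of the plate.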 The settings on record: RAW264.7 macrophages, IL-1a HTRF, actives lie on both sides, screened at 100 nM (by protocol), cells primed 5 h with Pam3CSK4 first. A digest of the protocol:
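Supernatant IL-1a by HTRF from RAW264.7 cells primed with Pam3CSK4 (5 hours) and transfected with LipidA (24 hour) after 48h siRNA knockdown at 100 nM; cell viability checked with CellTiter-Glo.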
A general note: TR-FRET usually uses a lanthanide donor and a delayed reading to cut background.
Regarding CGAAUUCAUACCAAGAAAGTT against Myo3a, the z-score was 0.477.
Take CGUAUGCAGAACAACAUUUTT against Klhl2: the z-score is 1.77.
Regarding GGUCAGCAUUUGCUAUGAATT against Tmsb15l, the z-score was -2.02 (active).
With GGAAGGGUCAGAAAAAUGUTT against Slc1a2, the z-score was 0.202.
For CCAUGCAGCAAAUCGAGUUTT against Klk1b5, the z-score is 0.912.
On to GCUAGCACUAAGUGAACCUTT against Ppp1r21, for which the z-score was 1.25.
As for GGCUGGCUAUAAGAAAAAATT against Mrpl35, the z-score is -0.646.
Regarding “GGGUAGAAUCCAAGAAGCGTT against Hoxb3”, the z-score was -2.08 (active).
For the sequence GGCCUACGACAAAUCCAAATT against Csrp2, the z-score was 1.14.
As to GGUUUACUGGCCAAGAUGGTT against 4930579K19Rik, the z-score is -0.327.
As to GGUGAUGUAUUAUUAUCCATT against Defb12, the z-score was 0.277.
In the case of GGGUUAUAGGUGUGUGUGCTT against Gemin6, the z-score is -0.389.
With GCUUUCUGAAGUAGCAAAGTT against Nit2 the figure was 0.42.
For GGCCAAGGUCAAUAACUCCTT against Rfc1, the z-score was -0.755.
For the sequence GGAUACAGUUUCUGAAAUCTT against Mlxipl, the z-score is 2.6 (active).
With GGAGAUACCGGGAAUCCAATT against Rpl19, the z-score is 0.146.
Regarding GGACUUUACAGACACUUUUTT against Kdm1b, the z-score is -1.57.
The result for GGGAGAUGUUGUCAGGGUCTT against Rnasel reads -0.476; that for GGUCAACAUUUGCUGUAAGTT against Inhba, -0.599.
On to GGACGUGAAGUGAAGUCAUTT against 1810009N02Rik, for which the z-score is -0.626.
With “CCACAUGAACAAUUUGGGCTT against Rpl9” the figure was 0.0288; with GGGAGAUUGGAAACAAAAATT against Hsd3b4, -0.935.
As to GGAAGCAUUCCAAUGGUAGTT against Cyp2c39, the z-score is -0.532.
With GCUCCGGAACAGAUAAAACTT against Kat14, the z-score is -0.485.
For GGCAACUGUGUUCUCACGATT against Ddx58, the z-score was -1.22.
Turning to CUCACAAGUCAAAGCCUACTT against Zfp182, the z-score is 0.121.
With GGUCGUUAUCACUCUCUAUTT against Pkd1l3 the figure was 3.34 (active).
Take GGAGUUGGAUAUUCUAAAATT against B3gntl1: the z-score was -0.64.
For GGUCAUCCUUCUAUUCUCUTT against Olfr648, the z-score is -2.01 (active).
